Assay outcomes (PubChem)
Pf Dd2 growth – qHTS Primary assay for Inhibitors of Plasmodium falciparum Dd2 growth in vitro. P. falciparum Dd2 growth, SYBR Green, 72 h. Potency, µM (highest dose often 28.9 µM), inactives show at the top dose activity, negative = inhibition, actives largely listed as inhibitors. 120,000 tested, 4.3% active. AID 1347417, 2020; active means well fitted inhibition curve with a large enough effect;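 further: plate controls were DMSO vehicle for no effect and reference drug for full effect; nearly all actives have a fitted effect of over 65% in size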
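Infected erythrocytes (Dd2, 0.3% parasitemia, 2.5% hematocrit final) are added to compound in RPMI-1640/Albumax II medium, grown 72 h at 37C in low oxygen, then lysed with saponin/Triton-X containing SYBR Green and read by fluorescence.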
Active calls of the source: *; i = inactive; [ ] = another dose, or the depositor's remark. The entries come from a sample that favours hits as a whole. Potency means the concentration at half of the fitted maximal effect.

SMILES	Pf Dd2 growth
CC1=NOC2(CCN(C(=O)c3ccc(C)cc3)CC2)C1	3%[44.1 µM]
Cc1c(Cl)c(C(=O)N2CCn3nc(Cc4ccccc4)cc3C2)nn1C	-13%
Cc1cc(-c2cnc3[nH]cc(CC(=O)NCc4cccnc4)c3c2)ccn1	i
Cc1nc2cccnc2n1CC1CCCN(S(=O)(=O)c2cccc(Br)c2)C1 (centres undefined)	6.3µM*
COc1ccc(C(=O)N2CCCCCCNC(=O)[C@@H]3C[C@@H](c4nc(-c5cnccn5)no4)C[C@@H]32)cc1	i
Cc1ccc(C(=O)NC2CCN(c3cc(-c4ccc(F)cc4)[nH]n3)C2)cc1 (centres undefined)	i
O=C1NC2(CCN(Cc3ccc(C(F)(F)F)cc3)C2)Oc2ccccc21 (centres undefined)	i
OC1CC(c2cc(N3CCc4c(Cl)cccc4C3)ncn2)C1 (centres undefined)	-15%
O=C(Nc1ccc2c(c1)OCO2)C1CCCN(c2cnn(Cc3ccccc3)c(=O)c2)C1 (centres undefined)	10µM*
COc1ccc(CNCCC(c2ccc3c(c2)OCO3)c2ccccc2OC)cc1 (centres undefined)	5µM*
O=S(=O)(c1ccc2nc(Nc3cccc(F)c3)ccc2c1)N1CCCC1	-15%
CC1CCN(S(=O)(=O)c2ccc3nc(NCc4ccc(N(C)C)cc4)ccc3c2)CC1	11µM*
Cn1cncc1-c1nnc([C@H]2CCN(Cc3cccc(C#N)c3)C2)o1	-9%[44.1 µM]
O=C(CN1C(=O)NC(c2ccccc2)C2=C1COC2=O)NC1CCCC1 (centres undefined)	-10%
CCS(=O)(=O)N1CCC(N2C(=O)C3(CCCC3)C2c2ccccc2)CC1 (centres undefined)	i
OCC1CCCCN1CCNc1nccc(-c2cccnc2)n1 (centres undefined)	-30%
COc1ccc2c(c1)C1(CCN(S(=O)(=O)c3ccc4c(c3)CC(=O)N4C)C1)C(=O)N2C (centres undefined)	2.5µM*
O=C1CCCCCN1CCC(=O)N1CCOC(CCCc2ccccc2)C1 (centres undefined)	-19%
Cc1cnc(-c2ccccc2)n1CCNC(=O)c1cccn1C	i
CCCCOC(=O)c1ccc(N2CC3CCC(C2)N3CC(F)(F)F)nn1	-3%
CC(C)Oc1ccc2c(NC(=O)CCn3cnnn3)nn(CC(F)(F)F)c2c1	2%
Cc1cc(C)c2oc(-c3cccc(NC(=O)c4ccc(Br)o4)c3)nc2c1	41%
O=C(NC1CCN(c2cc(-c3ccc(F)cc3)[nH]n2)C1)c1cccc(F)c1 (centres undefined)	i
CCc1nc2c(c(-c3ccc(Cl)cc3)n1)CN(C(=O)C1CC1)CC2	-8%[44.1 µM]
CCOCCCNc1nc2c(S(=O)(=O)c3ccc(CC)cc3)nnn2c2ccc(Cl)cc12	-9%
SMILES	Pf Dd2 growth
COc1ccccc1C(=O)NC1CCCc2c1[nH]c1ccccc21 (centres undefined)	-22%
O=C(Cc1c[nH]c2ncc(-c3cn[nH]c3)cc12)NCc1cccnc1	11µM*
CCCn1c(C)c(CC(=O)NCc2cccnc2)c2c1CC(C)(C)CC2=O	i
COc1ccc(-c2cc(N3CCCC(NC(=O)c4cccc(C(F)(F)F)c4)C3)n[nH]2)cc1 (centres undefined)	1.3µM*
CC(=O)N1CC2(CCCN(Cc3cccnc3)C2)Cc2ccccc21 (centres undefined)	2%
Cc1cnc(-c2ccccc2)n1C1CCCN(C(=O)COc2ccc(F)cc2)C1 (centres undefined)	2.8µM*
CC(C)NC(=O)C1COC2(CCN(C(=O)C(C)(C)C)CC2)N1C(=O)c1ccc(F)cc1 (centres undefined)	2%
Cc1cc(C(F)(F)F)nn1CC(=O)N1CCCC(CO)CCNC(=O)CC1 (centres undefined)	-6%
CCC1(N2CCN(C(=O)COc3cccc(Cl)c3)CC2)CCN(S(C)(=O)=O)C1 (centres undefined)	i
CCNC(=O)N1CCCC(c2noc(COc3ccccc3F)n2)C1 (centres undefined)	i
Cc1ccc(CN2C(=O)NC3(CCN(C(=O)c4ccsc4)CC3)C2=O)cc1	4%
COc1ccc(OCC(=O)NCc2ccc3c(c2)CCN3C(=O)c2ccccc2)cc1	-4%
O=C(NC1CC1)[C@@H]1C[C@H](Oc2ccccc2)CN1C(=O)c1ccncc1	-3%
CCOc1ccccc1CNc1ccc2cc(S(=O)(=O)N3CCC(C)CC3)ccc2n1	-21%
Cc1ncoc1C(=O)N1CCCN(S(=O)(=O)c2ccccc2)CCC(=O)NCC1	-2%
COc1ccc(NC(=O)[C@@H]2C[C@@H](c3ccc(F)cc3)N([S+](=O)([O-])c3ccccc3)C2)cn1	-24%
COc1ccc(CN2CCC3(CC2)NC(=O)c2ccccc2O3)cc1	13µM*
Cc1ccc(Cn2c(C(=O)O)c(CNCc3ccc(OC(C)C)cc3)c3ccc(C)cc32)cc1	11µM*
COc1ccc(CNC(=O)CCC2CCCN(C(=O)CN3CCOC3=O)C2)c(OC)c1 (centres undefined)	-3%
CCOC(=O)Cn1c(-c2cccs2)cc2cc(Cl)ccc21	-12%
Cn1ccnc1CN1C(=O)NC2(CCNCC2)C1=O	2%
